# Counter-ions that a name gives are not always drawn. ± gives the standard deviation of the averaged measurements.
# System: E. coli TESEC Mtb Alr
# Test: growth (OD600 after 10 h); higher = more growth (less inhibition)
# Conditions: arabinose 10000 nM; compound 0.1 mM; raw OD600 reference: median of DMSO wells 0.264, cell-free background 0.041
# Description: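 TESEC Mtb Alr E. coli, or the Alr+ wild-type control, in 384-well plates with Prestwick library compounds at 0.1 mM and 1% DMSO, across arabinose induction levels of 1E3 to 1E7 nM. Growth is read as OD600 after 10 h at 37 °C in triplicate biological replicates.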
row,SMILES,growth
1,CN1CCc2cccc3c2[C@H]1Cc1ccc(O)c(O)c1-3 [R(-) Apomorphine hydrochloride hemihydrate],0.254 ± 0.0078
2,CN1CCCN(C(c2ccccc2)c2ccc(Cl)cc2)CC1 (centres undefined) [Homochlorcyclizine dihydrochloride],0.169 ± 0.0051
3,Cc1ncc(CO)c(CO)c1O [Pyridoxine hydrochloride],0.2532 ± 0.0016
4,O=C(NCC(O)CO)c1c(I)c(C(=O)NCC(O)CO)c(I)c(N(CCO)C(=O)CO)c1I (centres undefined) [Ioversol],0.288 ± 0.013
5,C[C@@H]1[C@H](O)[C@@H](C)/C=C/C=C/C=C/C=C/C=C/C=C/C=C/[C@H](O[C@@H]2O[C@H](C)[C@@H](O)[C@H](N)[C@@H]2O)C[C@@H]2O[C@](O)(C[C@@H](O)C[C@@H](O)[C@H](O)CC[C@@H](O)C[C@@H](O)CC(=O)O[C@H]1C)C[C@H](O)[C@H]2C(=O)O [Amphotericin B],0.27 ± 0.0035
6,C=Cc1c(C)c2cc3nc(cc4[nH]c(cc5nc(cc1[nH]2)C(C)=C5CCC(=O)O)c(CCC(=O)OC)c4C)[C@@]1(C)C3=CC=C(C(=O)OC)C1C(=O)OC.C=Cc1c(C)c2cc3nc(cc4[nH]c(cc5nc(cc1[nH]2)C(C)=C5CCC(=O)OC)c(CCC(=O)O)c4C)[C@@]1(C)C3=CC=C(C(=O)OC)C1C(=O)OC (some centres undefined) [Verteporfin],0.289 ± 0.0059
7,CC(C)C[C@H](NC(=O)[C@@H](O)[C@H](N)Cc1ccccc1)C(=O)O [Ubenimex],0.2345 ± 0.0011
8,CC(COc1ccccc1)N(CCCl)Cc1ccccc1 (centres undefined) [Phenoxybenzamine hydrochloride],0.0397 ± 0.0001
9,CN(C)CCCOc1nn(Cc2ccccc2)c2ccccc12 [Benzydamine hydrochloride],0.25 ± 0.0088
10,CC1CS(=O)(=O)CCN1/N=C/c1ccc([N+](=O)[O-])o1 (centres undefined) [Nifurtimox],0.04127 ± 0.00031
11,NCC[C@H](O)C(=O)N[C@@H]1C[C@H](N)[C@@H](O[C@H]2O[C@H](CN)[C@@H](O)[C@H](O)[C@H]2O)[C@H](O)[C@H]1O[C@H]1O[C@H](CO)[C@@H](O)[C@H](N)[C@H]1O [Amikacin hydrate],0.039 ± 0.0001
12,"Cc1cn([C@H]2C[C@H](N=[N+]=[N-])[C@@H](CO)O2)c(=O)[nH]c1=O [Zidovudine, AZT]",0.0544 ± 0.0014
13,NC1CCN(c2nc3c(cc2F)c(=O)c(C(=O)O)cn3-c2ccc(F)cc2F)C1 (centres undefined) [Tosufloxacin hydrochloride],0.0491 ± 0.00026
14,CC[C@H](C)C(=O)O[C@H]1C[C@H](O)C=C2C=C[C@H](C)[C@H](CC[C@@H](O)C[C@@H](O)CC(=O)O)[C@H]21 [Pravastatin],0.297 ± 0.013
15,CC(NCCC(c1ccccc1)c1ccccc1)c1ccccc1 (centres undefined) [Fendiline hydrochloride],0.03877 ± 0.00012
16,CCN1CCCC(OC(=O)C(c2ccccc2)c2ccccc2)C1 (centres undefined) [Piperidolate hydrochloride],0.259 ± 0.012
17,COc1ccc(C(=O)NCc2ccc(OCCN(C)C)cc2)cc1OC [Itopride],0.268 ± 0.011
18,CCCCOc1ccc(C(=O)CCN2CCCCC2)cc1 [Dyclonine hydrochloride],0.252 ± 0.0069
19,CC(C)C(=O)c1c(C(C)C)nn2ccccc12 [Ibudilast],0.245 ± 0.0022
20,"CC(O)(P(=O)(O)O)P(=O)(O)O [Etidronic acid, disodium salt]",0.275 ± 0.0062

row,SMILES,growth
1,Nc1ccc(O)c(C(=O)O)c1 [Mesalamine],0.278 ± 0.0044
2,CC=CC1=C(C(=O)O)N2C(=O)[C@@H](NC(=O)[C@H](N)c3ccc(O)cc3)[C@H]2SC1 [Cefprozil],0.269 ± 0.016
3,O=C(OCC(O)CO)c1ccccc1Nc1ccnc2cc(Cl)ccc12 (centres undefined) [Glafenine hydrochloride],0.164 ± 0.017
4,CC1Cc2ccccc2N1NC(=O)c1ccc(Cl)c(S(N)(=O)=O)c1 (centres undefined) [Indapamide],0.27 ± 0.011
5,CN(C)CCN1C(=O)c2ccccc2N(C)c2ccccc21 [Dibenzepine hydrochloride],0.286 ± 0.0089
6,CO[C@@]1(NC(=O)Cc2cccs2)C(=O)N2C(C(=O)O)=C(COC(N)=O)CS[C@@H]21 [Cefoxitin sodium salt],0.0398 ± 0.0004
7,CCC1(c2ccccc2)NC(=O)N(C)C1=O (centres undefined) [Mephenytoin],0.287 ± 0.011
8,CCN(CC)CC#CCOC(=O)C(O)(c1ccccc1)C1CCCCC1 (centres undefined) [Oxybutynin chloride],0.167 ± 0.004
9,COC(=O)[C@H](c1ccccc1Cl)N1CCc2sccc2C1 [Clopidogrel],0.0411 ± 0.0013
10,CN(C)CCOc1ccc(/C(=C(/CCCl)c2ccccc2)c2ccccc2)cc1 [Toremifene],0.04003 ± 0.00032
11,O=C1c2ccccc2S(=O)(=O)N1CCCCN1CCN(c2ncccn2)CC1 [Ipsapirone],0.249 ± 0.0074
12,COc1ccc(-c2cc(=S)ss2)cc1 [Anethole-trithione],0.218 ± 0.019
13,CCCc1nc2c(C)cc(-c3nc4ccccc4n3C)cc2n1Cc1ccc(-c2ccccc2C(=O)O)cc1 [Telmisartan],0.291 ± 0.011
14,CSc1ccc2c(c1)N(CCC1CCCCN1C)c1ccccc1S2 (centres undefined) [Thioridazine hydrochloride],0.0393 ± 0.00064
15,CCOC(=O)c1ccc(N)cc1 [Benzocaine],0.263 ± 0.0073
16,Cc1cc2c(cc1S(N)(=O)=O)S(=O)(=O)CCC2 [Meticrane],0.259 ± 0.012
17,CC(C)COCC(CN(Cc1ccccc1)c1ccccc1)N1CCCC1 (centres undefined) [Bepridil hydrochloride],0.03937 ± 0.00031
18,NC[C@H]1O[C@H](O[C@H]2[C@H](O[C@@H]3O[C@H](CO)[C@@H](O)[C@H]3O)[C@@H](O)[C@H](N)C[C@@H]2N)[C@H](N)[C@@H](O)[C@@H]1O [Ribostamycin sulfate salt],0.269 ± 0.0065
19,N=C(N)NS(=O)(=O)c1ccc(N)cc1 [Sulfaguanidine],0.26 ± 0.0047

# From the supplement of paper PMC9262897, “Low-cost anti-mycobacterial drug discovery using engineered E. coli” (Nature Communications, 2022)
